# Assay results as given in PubChem BioAssay AID1053117 (Broad Institute, 2014).
# Potency and affinity values are given separately. Calls of active or inactive are those of the source.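 The calls were made as follows: active = compounds lowering cell ATP signal with a fitted half-effect dose at most twice the top valid dose; inconclusive = flat curve with 30 to 70% signal loss, or bad fit; inactive = wrong direction, flat within 30%, or weaker than limit.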
# Assay: HEK293 cell cytotoxicity, dose response, cytotoxicity control, cherry-picks, set 5 (AID 1053117);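 also: more negative means greater loss of ATP signal and more cytotoxicity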
# Details: HEK293T viability, CellTiter-Glo ATP luminescence, 72 h; series mostly up to 26 µM
smiles,measurement,value
C=C1C(=O)O[C@@H]2C[C@@H](C)[C@@H]3C=CC(=O)[C@@]3(C)[C@@H](O)[C@H]12,outcome,inactive
